For 40 molecules, cell number results are on record in the supplement of paper PMC7156485.

± gives the standard deviation of the averaged measurements.
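Further: TDF denotes transformed human dermal fibroblasts of mesenchymal origin.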

The assay concerns HCC1569. Briefly: cell number relative to DMSO (% of DMSO); higher = more cells (less growth inhibition / toxicity). Particulars: concentration: 10 µM; 24 h. In outline: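 HCC1569 and TDF cells were seeded at 800 per well in 384-well plates in RPMI with 10% FBS and treated with compounds at 10 µM for 24 h at 37 °C, in triplicate. After fixation in 3.7% formaldehyde, cells were stained with a rabbit anti-H1.0 antibody, an AlexaFluor 647 secondary and DAPI, and six fields per well were imaged at ×10. H1.0 nuclear intensity or cell number is given as percent of the plate control, using the median of replicates, with HCC1569 values smoothed for positional effects.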
Take `O=C(O)c1ccccc1Nc1cccc(OCc2ccc3ccccc3n2)c1`: the cell number is 104.
For `C#CC1(O)CCC2C3CCC4=CC(=O)CCC4C3CCC21CC` (stereo not given) [Levonorgestrel] the value was 100; for `CC1=C2C(=COC(C)C2C)C(=O)C(C(=O)O)=C1O` (stereo not given) [Citrinin], 104; for `Br.CN1CCc2cc(O)c(O)cc2C(c2ccccc2)C1` (stereo not given), 105.
Take `O=C([O-])CCC(NC(=O)c1ccccc1C(=O)[O-])C(=O)[O-].[Na+].[Na+].[Na+]` [Phthalamoyl-L-glutamic acid trisodium]: the cell number worked out at 61.8.
For `O=C1CCc2cc(OCCCCc3nnnn3C3CCCCC3)ccc2N1` [Cilostazol] the value was 101; for `CN(C)CCOC(C)(c1ccccc1)c1ccccn1.O=C(O)CCC(=O)O` (stereo not given) [Doxylamine succinate], 99.5; for `COc1ccc(CCN(C)CCc2ccc(OC)c(OC)c2)cc1OC.Cl` [YS-035 hydrochloride], 99.4.
Consider `CCCN(CCC)CC1CCCCN1CCNC(=O)N1c2ccccc2C(=O)Nc2cccnc21` (stereo not given), for which the cell number is 98.5.
In turn, `CCN(CC)C(C)C(=O)N1c2ccccc2Sc2ccccc21.Cl` (stereo not drawn) [10-(alpha-Diethylaminopropionyl)-phenothiazine hydrochloride] showed a cell number of 93.7.
For `CCN(CC)C(=O)C(C#N)=Cc1cc(O)c(O)c([N+](=O)[O-])c1` [Entacapone] the value was 98.2; for `CC(=O)OC1(C(C)=O)CCC2C3C=C(Cl)C4=CC(=O)C5CC5C4(C)C3CCC21C` (stereo not given) [Cyproterone acetate], 91.8; for `FC(F)(F)c1ccccc1-n1ccnc1` [1-[2-(Trifluoromethyl)phenyl]imidazole], 100.
For `Cc1cc(Nc2ncc3cc(-c4c(Cl)cccc4Cl)c(=O)n(C)c3n2)ccc1F` the value was 36.3; for `C=CCc1ccc(O)c(-c2cc(CC=C)ccc2O)c1` [Magnolol], 98.
For `CC(C)[N+](C)(CCOC(=O)C1c2ccccc2Oc2ccccc21)C(C)C.[Br-]` [Propantheline bromide] the value was 99.3; for `Cc1cccc(Nc2ccccc2C(=O)O)c1C` [Mefenamic acid], 104.
The molecule `Cc1cc(C)c(S(=O)(=O)Nc2cccc(C(F)(F)F)c2)c(C)c1` had a cell number of 99.3.
Turning to `CC(=O)OC1C(C)OC(Oc2c(-c3ccc(O)cc3)oc3cc(O)cc(O)c3c2=O)C(O)C1OC(C)=O` (stereo not given) [RSK Inhibitor, SL0101], the cell number is 97.7.
For `CC(C[N+](C)(C)C)OC(N)=O` (stereo not drawn) [Carbamyl-beta-methylcholine] the value was 105; for `CC12CCc3occc3C1CCC13CC(CCC12)C(O)(CO)C3` (stereo not given) [Cafestol], 103.
Turning to `Cc1cc(C(C)(C)C)c(O)c(C)c1CC1=NCCN1.Cl` [Oxymetazoline.HCl], the cell number is 102.
For the molecule `Cl.Cl.Cl.Ic1ccc(N2CCN(Cc3c[nH]c4ncccc34)CC2)cc1` [L-750,667 trihydrochloride], the cell number was 103.
Next, `COc1ccccc1N1CCN(CCCNc2cc(=O)n(C)c(=O)n2C)CC1.Cl` [Urapidil hydrochloride]: 101; `N#Cc1cc2nc([O-])c([O-])nc2cc1[N+](=O)[O-].[Na+].[Na+]` [CNQX disodium]: 99.5; `O=P(O)(O)C(Cl)(Cl)P(=O)(O)O` [Clodronic acid]: 101.
Next, `CN1CCN2c3ccccc3Cc3ccccc3C2C1.Cl` (stereo not given) [Mianserin.HCl]: 107.
In turn, `CCCCCCCOc1cc2c(cc1/C(C)=C/c1ccc(C(=O)O)cc1)C(C)(C)CCS2(=O)=O` had a cell number of 96.9.
Next, `CN(C)C(=N)N=C(N)N` [Metformin]: 100; `O=c1c(O)c(-c2ccccc2O)oc2cc(O)cc(O)c12` [Datiscetin]: 101; `Cn1cnc2c(NC3CCCC3)ncnc21` [N6-Cyclopentyl-9-methyladenine]: 76.8.
For the molecule `O=C1Nc2ccc(Cl)cc2C(C#CC2CC2)(C(F)(F)F)O1` (stereo not given) [Efavirenz], the cell number was determined as 101.
Next, `COC1C(OC(=O)C=CC=CC=CC=CC(=O)O)CCC2(CO2)C1C1(C)OC1CC=C(C)C` (stereo not given) [Fumagillin]: 104 ± 1.1.
For `CC1=NS(=O)(=O)c2cc(Cl)ccc2N1` [Diazoxide] the value was 101.1 ± 0.59; for `CCCCCCCCCCCCCCCCOCC(COP(=O)([O-])OCC[N+](C)(C)C)OC(=O)NC` (stereo not given), 103.
For `O=C1NC(c2cccc([N+](=O)[O-])c2)=CCN1c1ccccc1O` the value was 104; for `CN(C)CCCOC1C(C(O)CO)OC2OC(C)(C)OC21.Cl` (stereo not given) [Amiprilose hydrochloride], 101; for `Cl.Cl.c1ccc2c3c([nH]c2c1)C1C2CCC(C4CCCNC42)N1CC3` (stereo not given), 99.8.
`CCCCCCCCC=CCCCCCCCCCCCCC(=O)O` [14(E)-Tricosenoic acid] had a cell number of 98.3.
`Cc1cnc(-c2cc(N3CCN(C(=O)CCS(C)(=O)=O)CC3)ncc2Cl)c(C)c1.Cl` yielded a cell number of 103.
